D2 PAM-1: positive allosteric modulators of human D2 dopamine receptor; P14416; HEK293 T-REx D2, calcium flux, EC20 dopamine potentiation; potentiation, % at 10 µM; 0.34% of 340,000 active; AID 485347;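 active = potentiation over 3 SD above the plate norm, cut at about 30% in these data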
Target sequence (P14416 whole entry, looked up): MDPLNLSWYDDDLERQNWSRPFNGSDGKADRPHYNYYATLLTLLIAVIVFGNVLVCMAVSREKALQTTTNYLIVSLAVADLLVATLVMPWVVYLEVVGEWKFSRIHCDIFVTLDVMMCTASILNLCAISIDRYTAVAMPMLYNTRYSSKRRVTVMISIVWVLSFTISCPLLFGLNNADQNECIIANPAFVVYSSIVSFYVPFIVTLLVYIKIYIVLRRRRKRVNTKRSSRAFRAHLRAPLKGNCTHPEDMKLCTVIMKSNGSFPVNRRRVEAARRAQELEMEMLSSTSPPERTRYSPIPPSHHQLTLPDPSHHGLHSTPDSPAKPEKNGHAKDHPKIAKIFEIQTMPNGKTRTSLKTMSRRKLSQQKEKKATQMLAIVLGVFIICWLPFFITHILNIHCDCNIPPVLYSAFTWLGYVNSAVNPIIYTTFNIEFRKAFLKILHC
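Primary screen. Calcium kinetics in induced HEK293 T-REx D2 cells: compound pre-addition 180 s, EC20 dopamine, 180 s more.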
D2 antagonist: antagonists of human D2 dopamine receptor. P14416. HEK293 TREx D2 cells, calcium flux, dopamine EC80. inhibition, % at 10 µM. 2% of 340,000 active. AID 485344; in the data active = inhibition above about 30%; inactive = below that, where a call was filed
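Calcium mobilization kinetics were recorded at 1 s intervals in tetracycline-induced HEK293 T-REx D2 cells, first for 180 s after compound addition and then 180 s after EC80 dopamine.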
D2 ag-1: agonists of human D2 dopamine receptor (beta-arrestin); P14416; DiscoveRx PathHunter D2 beta-arrestin, luminescence, 90 min; 100% = 57 uM dopamine signal; activation, % (no concentration beside the values); 0.084% of 360,000 active; in the data active = activation above about 40%; inconclusive = between about 15% and that limit
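DiscoveRx PathHunter D2 beta-arrestin cells (2,100/well) attached overnight, then compound-stimulated 90 min at 37 C in HBSS/10 mM HEPES/0.1% Tween-20 buffer; beta-galactosidase complementation read by luminescence after 1 h at ambient temperature. Dopamine 57 uM final (EC100) as control.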
D2 ag-2: agonists of human D2 dopamine receptor. P14416. HEK293 T-REx D2 cells, calcium flux agonist mode. activation, % at 2 µM. 0.53% of 340,000 active;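 active = activation over 3 SD above normal in the single-dose calcium agonist read, cut at about 30% in these data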
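Tetracycline-induced HEK293 Trex cells with D2 receptor force-coupled to calcium signaling, plated overnight at 30 C and loaded with no-wash calcium dye. Calcium flux read kinetically for 180 s after compound addition; responses flag agonists.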
D2 PAM-2: positive allosteric modulators of human D2 dopamine receptor; DiscoveRx D2 beta-arrestin cells, luminescence, 90 min; 100% = 57 uM dopamine signal; potentiation, % (concentration not given with the values); 0.23% of 360,000 active; P14416; AID 624464; in the data active = potentiation above about 50%; inconclusive = mostly about 30% to 49%
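D2 cells co-treated with compound plus 50 nM dopamine (EC20) for 90 min at 37 deg C to detect potentiation. Beta-arrestin recruitment was read as enzyme-fragment luminescence after 1 h at ambient temperature. Full response was set by 57 uM dopamine.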
A number is an active result; - = inactive; ? = inconclusive; . = no result given. The list is not random: actives were taken first. Their share in the collection is about 2.4%.

SMILES	D2 PAM-1	D2 antagonist	D2 ag-1	D2 ag-2	D2 PAM-2
CCOC(=O)c1cc(-c2ccc(OC)cc2)n(CCC(=O)Nc2ccc(OC)cc2OC)c1C	-	.	.	-	.
Cc1nc2cccnc2n1-c1cccc(C(=O)N2CCN(c3ccc(Cl)cc3)CC2)c1	-	.	.	-	.
COc1ccc(C)cc1NS(=O)(=O)c1ccc2c3c(cccc13)C(=O)N2	-	.	.	-	.
CCC(C)c1ccccc1N1CC(C(=O)N2CCN(c3ccccc3)CC2)CC1=O (stereo not given)	.	.	-	.	-
N#C/C(=C\c1c(N2CCCCCC2)nc2ccccn2c1=O)C(=O)NC1CCS(=O)(=O)C1 (stereo not given)	-	-	-	-	-
O=C(c1ccc(Oc2ccc([N+](=O)[O-])cc2)cc1)N1CCCCCC1	-	-	-	-	-
Cc1ccc(NC(=O)CSc2nnc(C)n3c2cc2sccc23)c(C)c1	-	.	.	-	.
CCOc1ccc(CNC(=O)c2ccc3c(c2)sc2nc(-c4ccc(OC)cc4)cn23)cc1	-	.	.	-	.
O=c1cc2oc3cc(O)c(O)cc3c(-c3ccccc3[N+](=O)[O-])c-2cc1O	-	31	-	-	-
COc1ccc(NC(=O)/C(=C\c2ccc(OS(=O)(=O)c3ccc(C)cc3)cc2)NC(=O)c2ccccc2)cc1	40	-	-	-	-
Cc1ccc(F)cc1NC(=O)c1ccc(Cn2nc(N3CCN(c4ccccc4)CC3)ccc2=O)o1	-	.	.	-	.
COc1cc(/C=N/NC(=O)CCC(=O)Nc2ccc(Br)cc2)ccc1O	-	31.9	-	-	-
CCN(CC)C(=O)c1sc2c(c1C)c(=O)n(-c1ccccc1)c(=O)n2Cc1c(C)cc(C)cc1C	-	.	.	-	.
COc1ccc(C2(NC(C)=O)CCN(C(=O)c3ccco3)CC2)cc1	-	33	-	-	-
CCOc1ccc(Cc2onc3c2C(=O)CC(C)(C)C3)cc1OCC	38	-	-	-	-
COc1ccc(CCN(C)CCCC(C#N)(c2cc(OC)c(OC)c(OC)c2)C(C)C)cc1OC (stereo not given)	-	45	-	-	-
CCn1c(SCC(=O)Nc2cc(C)ccc2F)nnc1-c1ccccc1O	-	.	.	-	.
Cc1cccc(CN2CCN(c3nc4nonc4nc3NC3CC3)CC2)c1	-	-	-	-	-
Cc1cc(Nc2ccc(F)cc2F)nc(-n2nc(C)cc2C)n1	-	.	.	-	.
CCN(CC(=O)Nc1cc(Cl)ccc1C)C(=O)COc1ccccc1F	-	40	-	-	-
Cc1ccc(F)c(S(=O)(=O)NC(=O)C2(C)CCN2C(=O)c2cccc3ccccc23)c1 (stereo not given)	.	.	?	.	61.7
Cc1ccc(C(C)C)c(OCCNCc2ccccc2)c1	-	67.2	-	-	-
CCC(C)Oc1ccc(/C=C/c2[nH]c(=O)[nH]c(=O)c2[N+](=O)[O-])cc1OC (stereo not given)	34	-	-	-	-
Cc1ccc(NC(=O)C2CCCCC2)cc1C	-	36.2	-	-	-
COC(=O)c1cc(NC(=O)CC2SCCNC2=O)cc(C(=O)OC)c1 (stereo not given)	-	35	-	-	-
SMILES	D2 PAM-1	D2 antagonist	D2 ag-1	D2 ag-2	D2 PAM-2
Clc1ccc2nc(C3CCN(Cc4ccccc4)CC3)[nH]c2c1	-	53	-	-	-
Cc1cc(S(=O)(=O)N2CCN=C2c2ccccc2)c(Cl)cc1Cl	-	-	-	30	-
COc1ccccc1N1CCN(CCCN2CC(=O)N3CCCCC3C2=O)CC1 (stereo not given)	.	.	-	.	-
Cc1sc2nc(C3CC3)nc(SCC(=O)N3CCc4ccccc4C3)c2c1C	-	-	-	-	-
COc1ccc(NC(=O)CCS(=O)(=O)c2cc3c(cc2C)NC(=O)CO3)cc1Cl	-	.	.	-	.
C=CCNC(=O)c1cc(Cl)ccc1[N+](=O)[O-]	-	-	-	-	-
Cc1c(C)n(Cc2ccc(F)cc2)c2ccc(C(=O)NCc3ccco3)cc12	.	.	.	-	.
N#CC1(c2ccccc2)CCC(NCCc2ccccc2)CC1 (stereo not given)	-	45.6	-	-	-
Oc1ccc(Nc2nc(-c3ccc4ccccc4c3)cs2)cc1	-	-	.	-	.
Cc1cc(C)c(C)c(OCCCCN(C)Cc2ccccc2)c1	-	31	-	-	-
Cn1c(=O)[nH]c(=O)c2c1nc(CN1CCN(c3ccc(F)cc3)CC1)n2CCCc1ccccc1	-	-	-	-	-
O=C(Nc1ccccc1OCc1cc(=O)n2ccccc2n1)Nc1ccccc1C(F)(F)F	-	.	.	-	.
Cn1c(Cl)c(/C=N/OC(=O)c2ccc(Cl)cc2)c2ccccc21	-	56	-	-	-
[S-]C(=Nc1ccc(Cl)cc1)N[n+]1ccccc1	-	61.9	-	-	-
COc1ccc(-c2noc(C3CCCN(S(=O)(=O)c4cccc(Cl)c4)C3)n2)cc1OC (stereo not given)	-	-	-	-	-
COc1ccccc1C(=O)NNC(=O)c1ccc(O)cc1	.	.	-	.	-
CN1Cc2ccccc2N(CC(=O)NCc2ccccc2)C1=O	-	.	-	.	-
O=C(c1ccc(Cn2c(=S)[nH]c3ccccc3c2=O)cc1)N1CCN(c2ccccn2)CC1	-	33	-	-	-
COc1cccc(-n2c(=O)c3c(C)c(C(=O)N(C)C)sc3n(CC(=O)NCC3CCCO3)c2=O)c1 (stereo not given)	-	41	-	-	-
CSc1ccc(CN2CCCC(CO)(Cc3ccccc3)C2)cc1 (stereo not given)	-	51.0	-	-	-
O=C1CSC(c2ccccc2)N1CC12CC3CC(CC(O)(C3)C1)C2 (stereo not given)	-	37	-	-	-
COCc1cc(CN2CCN(CCCc3ccccc3)C(CCO)C2)ccc1OC (stereo not given)	-	-	-	-	-
CCOc1ccccc1C(=O)NC1CC2CCCC(C1)N2Cc1ccc(C)cc1 (stereo not given)	-	84	-	-	-
CCOc1cc(Cl)c(S(=O)(=O)n2cc(C)nc2CC)cc1Cl	-	.	.	-	.
O=c1c(N2CCN(c3cccc(C(F)(F)F)c3)CC2)csc2ccccc12	-	.	.	-	.
SMILES	D2 PAM-1	D2 antagonist	D2 ag-1	D2 ag-2	D2 PAM-2
Cc1ccc(N2CC(C(=O)N3CCC(C(=O)Nc4cccc(Br)c4)CC3)CC2=O)cc1 (stereo not given)	-	39	-	-	-
CCn1c(SCC(=O)Nc2cc(C)on2)nc2sc(C)c(C)c2c1=O	-	35.5	.	-	.
Cc1c(C(=O)N2CCCCCC2)nnn1-c1nonc1N	-	41	-	-	-
Cc1cc(C)c2oc(C(=O)Nc3sc4c(c3C(=O)NCc3ccco3)CCC4)cc(=O)c2c1	-	.	.	-	.
Nc1ccc2oc(-c3ccccc3Cl)cc(=O)c2c1O	-	50.3	-	-	-
O=S(=O)(c1ccccc1)c1nc(-c2ccc(Cl)cc2Cl)oc1N1CCCCCC1	-	.	.	-	.
CCOC(=O)C1CCN(Cc2cc(C(C)C)c(O)c(C(C)C)c2)CC1	-	44.9	-	-	-
